# Screens (PubChem)
# APE1 inh-1 – qHTS Assay for Inhibitors of the Human Apurinic/apyrimidinic Endonuclease 1 (APE1) | DNA repair nuclease/redox regulator APEX1 (Homo sapiens), P27695 | recombinant APE1, TAMRA/BHQ-2 abasic DNA cleavage fluorescence | Potency, µM (doses to about 65.8 µM), inactives show top-dose activity change, negative = inhibition, most hits filed as inhibitors | 350,000 compounds, 0.35% hits | AID 2517, 2012;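 also: plate controls were vehicle for no effect and reference inhibitor for full effect; nearly all actives have a fitted effect of over 55% in size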
# Target sequence (P27695 whole entry, looked up): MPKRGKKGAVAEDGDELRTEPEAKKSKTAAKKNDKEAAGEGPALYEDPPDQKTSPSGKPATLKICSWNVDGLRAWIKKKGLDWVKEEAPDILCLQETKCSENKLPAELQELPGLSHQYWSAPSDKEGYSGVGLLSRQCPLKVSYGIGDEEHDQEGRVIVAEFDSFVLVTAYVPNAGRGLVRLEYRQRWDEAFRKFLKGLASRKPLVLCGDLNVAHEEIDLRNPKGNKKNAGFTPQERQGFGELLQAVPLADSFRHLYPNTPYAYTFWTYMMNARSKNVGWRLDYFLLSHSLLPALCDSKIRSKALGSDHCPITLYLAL
#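 Measures dequenching upon AP-site incision of a 5'-TAMRA/3'-BHQ-2 THF-containing duplex, 50 nM; human APE1 0.75 nM after 15 min room-temperature exposure to compound; kinetic three-point read at one-minute spacing.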
# RECQ1 inh – qHTS Assay for Inhibitors of RecQ-Like Dna Helicase 1 (RECQ1); 240,000 compounds, 0.54% hits; RECQ1 DNA unwinding, red fluorescence kinetic read; Potency, µM (series often up to 57.3 µM), for the others: at the top dose activity, negative = inhibition, actives largely listed as inhibitors; ATP-dependent DNA helicase Q1 (Homo sapiens), P46063; AID 2549, 2010;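 also: plate controls were vehicle for no effect and no enzyme for full effect; nearly all actives have a fitted effect of over 30% in size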
#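 RECQ1T1 50 nM; forked duplex (20 bp + 30-nt ss tails) 200 nM, ATP 2 mM final; pH 8.0, 2 mM MgCl2, 2.5 ug/ml poly(dI-dC); 15 min compound preincubation; discontinuous kinetic read over 2 h at RT.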
# PKM2 act – qHTS Assay for Activators of Human Muscle isoform 2 Pyruvate Kinase | 260,000 compounds, 0.34% hits | AID 1631, 2009 | purified PKM2, Kinase-Glo ATP luminescence, activation; response scale: 0% is enzyme alone, no compound | Pyruvate kinase PKM (Homo sapiens), P14618 | Potency, µM (top dose mostly 57.5 µM), without a hit: at the highest dose activation, usual class: activators; also: nearly all actives have a fitted effect of over 55% in size
#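 Purified hPK-M2 (>95%) run at intermediate activity with 0.1 mM ADP and 0.5 mM PEP in 50 mM imidazole pH 7.2, KCl, MgCl2; 1 h room temperature. ATP formed read by Kinase-Glo luminescence; normalized to uninhibited and no-enzyme controls.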
# JMJD2E inh – qHTS Assay for Inhibitors of Human Jumonji Domain Containing 2E (JMJD2E) | Potency, µM (highest dose often 57.1 µM), for inactives: top-dose activity change, negative = inhibition, most hits filed as inhibitors | Lysine-specific demethylase 4E (Homo sapiens), B2RXH2 | JMJD2E catalytic domain, FDH-coupled NADH fluorescence (FDH is formaldehyde dehydrogenase) | 230,000 compounds, 1.6% hits; active = well fitted inhibition curve with a large enough effect, not every such curve was filed as active; inconclusive = small, poorly fitted or top-dose-only effect, or another doubt; inactive = no such curve, though single readings can be large or run the other way;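 also: 0% = wells with enzyme and -100% = buffer wells without enzyme; nearly all actives have a fitted effect of over 50% in size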
# Target sequence (B2RXH2 1-337 limits assumed): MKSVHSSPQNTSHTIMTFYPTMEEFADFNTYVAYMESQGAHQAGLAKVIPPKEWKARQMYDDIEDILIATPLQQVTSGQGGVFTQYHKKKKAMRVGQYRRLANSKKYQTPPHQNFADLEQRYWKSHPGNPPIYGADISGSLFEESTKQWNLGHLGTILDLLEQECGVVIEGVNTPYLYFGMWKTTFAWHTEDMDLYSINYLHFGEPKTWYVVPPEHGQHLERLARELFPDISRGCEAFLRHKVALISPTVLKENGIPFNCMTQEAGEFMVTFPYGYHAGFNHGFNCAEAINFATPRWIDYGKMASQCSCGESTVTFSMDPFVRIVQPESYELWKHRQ
# BLM helicase inh – qHTS Assay for Inhibitors of Bloom's syndrome helicase (BLM); RecQ-like DNA helicase BLM (Homo sapiens), P54132; recombinant BLM DNA unwinding, fluorescence dequenching; Potency, µM (series often up to 56.1 µM), for the others: top-dose activity change, negative = inhibition, usual class: inhibitors; 350,000 compounds, 0.2% hits; AID 2528, 2010;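 also: plate controls were vehicle for no effect and no enzyme for full effect; nearly all actives have a fitted effect of over 35% in size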
# DNA dye displace – Counterscreen for APE1 Inhibitors: Fluorescent Dye Displacement Assay; shares compounds with APE1 inh-1; DNA fluorescent dye displacement counterscreen, fluorescence; Potency, µM (doses to about 28.5 µM), for the others: top-dose activity change, negative = inhibition, usual class: inhibitors; 480 compounds, 7% hits;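 also: loss of thiazole orange fluorescence as the dye is displaced from duplex DNA; 0% = ThO with dsDNA and no compound and -100% = ThO without dsDNA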
# Endo IV inh – Counterscreen for APE1 Inhibitors: qHTS Assay for Inhibitors of Endonuclease IV; shares compounds with APE1 inh-1; E. coli Endo IV, fluorogenic AP-site DNA cleavage; Potency, µM (top dose mostly 27.1 µM), without a hit: top-dose activity change, negative = inhibition, most hits filed as inhibitors; 560 compounds, 4% hits;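 also: plate controls were uninhibited enzyme wells for no effect and no enzyme buffer wells for full effect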
# APE1 inh-2 – Confirmation qHTS Assay for Inhibitors of the Human Apurinic/apyrimidinic Endonuclease 1 (APE1) | shares compounds with APE1 inh-1 | purified APE1, fluorogenic abasic-site DNA cleavage | Potency, µM (doses to about 57.1 µM), for the others: at the top dose activity change, negative = inhibition, actives largely listed as inhibitors | 750 compounds, 44% hits | AID 2572, 2010; also: nearly all actives have a fitted effect of over 30% in size
# APE1 FP – qHTS FP-Based Assay for Inhibitors of the Human Apurinic/apyrimidinic Endonuclease 1 (APE1); shares compounds with APE1 inh-1; APE1 binding to TAMRA-labelled double-stranded DNA, fluorescence polarization displacement; Potency, µM (titrated, usually from 28.5 µM), for the others: at the highest dose activity, negative = inhibition, hits mostly inhibitors; 480 compounds, 7% hits
# * marks the source's active call; other numbers are inactive results; i = inactive; ? = inconclusive; · = not tested or not shown; [ ] = another dose, or the depositor's remark. The sample as a whole holds a higher share of hits than the screen did. Unless noted, calls follow the shape of the dose curve; as a rule, active = well fitted curve in the direction sought with a large enough effect; inconclusive = small, poorly fitted or top-dose-only effect, or another doubt; inactive = no such curve, though single readings can be large; an effect the other way counts as inactive or inconclusive. Unless noted, % is scaled to controls: 0 for no effect and ±100 for the full control effect; potency is read from the fitted curve at half-maximal effect.
SMILES,APE1 inh-1,RECQ1 inh,PKM2 act,JMJD2E inh,BLM helicase inh,DNA dye displace,Endo IV inh,APE1 inh-2,APE1 FP
Oc1c(Cl)cccc1Cl,4%,10%,·,·,·,·,·,·,·
O=C1NC(=O)N(Cc2ccc(F)cc2)C(=O)/C1=C/c1cccs1,8%,-23%,?,-13%,-7%,·,·,·,·
O=C(O)c1ccc2[nH]cc(CCCCN3CC=C(c4ccccc4)CC3)c2c1,?,-10%,1%,?,-13%,-1%[57.1 µM],19%[57.1 µM],?,15%[57.1 µM]
N#Cc1c(Oc2cccc(OS(=O)(=O)CCCC(F)(F)F)c2)cccc1C(F)(F)F,-3%,-14%,·,·,-9%,·,·,·,·
Cn1cccc1/C=C1\C(=O)NC(=O)N(Cc2ccco2)C1=O,14µM*,?,18%,-20%,-20%,-4%,23%,4.5µM*,-8%
Cc1ccc(OCCn2cccc2/C=C2/C(=O)NC(=O)N(Cc3ccco3)C2=O)cc1,-10%,?,9%,-3%,-21%,·,·,·,·
CCOC(=O)C1CCN(/C=C2/C(=O)NC(=O)N(Cc3ccco3)C2=O)CC1,14µM*,?,-15%,-6%,29%,5%,21%,3.2µM*,?
CN1CCN2c3ccc(N)cc3CC3(C(=O)NC(=O)NC3=O)C2C1 (stereo unspecified),?,8%,-29%,4µM*,-21%,·,·,?,·
Cc1cc(/C=C2\C(=O)NC(=O)N(c3ccc(F)cc3)C2=O)c(C)n1-c1ccc(C(=O)O)cc1,3%,i,-1%,-5%,-1%,·,·,·,·
Cc1ccc(-n2c(O)c(/C=N/NC(=O)c3ccncc3)c(=O)[nH]c2=O)cc1,2%,-2%,9%,0%,2%,·,·,·,·
CCCCCCCCCC[n+]1cccc([C@@H]2CCCN2C)c1,12%,-14%,·,·,-8%,·,·,·,·
COc1ccc(-c2oc3cc(OC)ccc3c(=O)c2O)cc1,1%,-2%,·,?,0%,·,·,·,·
Nc1nc(/C(=C/CC(=O)O)C(=O)NC2C(=O)N3C(C(=O)O)=CCSC23)cs1 (stereo unspecified),·,-7%,·,?,-6%,2%[57.1 µM],65%[57.1 µM],?,-1%[57.1 µM]
Nc1ccc(Cl)cc1C(=O)c1ccccc1,?,i,4%,-1%,-6%,·,·,·,·
O=C(Cl)/C=C/C(=O)Cl,3%,4%,·,·,·,·,·,·,·
O=C1NC(=O)N(Cc2ccco2)C(=O)/C1=C/C=C/c1ccco1,2.8µM*,10µM*,-11%,25µM*,-3%,10%,-6%,5µM*,?
CC(=O)OCC1=C[C@H]2[C@@H]3C(C)(C)[C@]3(OC(=O)Cc3ccccc3)C[C@@H](C)[C@]2(O)[C@@H]2C=C(C)C(=O)[C@@]2(O)C1,10%,14%,·,·,1%,·,·,·,·
c1ccc2nc3ccccc3nc2c1,16%,-5%,-3%,-8%,3%,·,·,·,·
C=C(Cl)CCl,3%,-7%,·,·,·,·,·,·,·
CC(C)(Cl)Cl,1%,-7%,·,·,·,·,·,·,·
O=c1cc(-c2ccc(O)c(O)c2)oc2c(C3O[C@H](CO)[C@@H](O)[C@H](O)[C@H]3O)c(O)cc(O)c12 (stereo partly specified),0.89µM*,-15%,0%,1µM*,-4%,?,73%,?,-4%
Cc1cc(/C=C2\C(=O)NC(=O)N(Cc3ccco3)C2=O)c(C)n1-c1ccc(C(=O)O)cc1,14µM*,-25%,3%,-6%,-2%,-11%,8%,?,5%
COc1ccc2[nH]cc(CCN)c2c1,-4%,0%,0%,0%,-6%,·,·,·,·
C[n+]1c2cc(N)ccc2cc2ccc(N)cc21,·,-24%,·,?,30%,·,-112%[57.1 µM],6.3µM*,i
CN1C(=O)/C(=C/C=C/c2ccco2)C(=O)NC1=S,25µM*,?,4%,?,57%,-2%,34%,14µM*,17%
NCC1OC(O[C@@H]2[C@H](O)[C@@H](OC3C(O)C(N)CC(N)C3OC3OC(CO)C(O)C(O)C3N)O[C@@H]2CO)C(N)C(O)C1O (stereo partly specified),2%,-14%,·,7%,·,·,·,·,·
O=C1NC(=O)N(Cc2ccc(F)cc2)C(=O)/C1=C\c1ccoc1,28µM*,25µM*,-29%,8%,-20%,23%,3%,16µM*,6%
Cc1cc(/C=C2\C(=O)NC(=O)N(Cc3ccccc3Cl)C2=O)c(C)n1-c1ccc(C(=O)O)cc1,11µM*,?,-1%,-19%,-20%,-12%,-3%,13µM*,?
CN(N=O)c1cc(O)ccc1O,1.4µM*,1.6µM*,·,0%,·,·,-10%[57.1 µM],?,·
